Hits are enriched below; roughly 15% of the tested compounds scored in any of these assays.
TDP1 cell noCPT: qHTS for Inhibitors of human tyrosyl-DNA phosphodiesterase 1 (TDP1): qHTS in cells in absence of CPT. DT40 Tdp1-/- hTDP1 cells, no CPT, ATP luminescence, 48 h. Potency, µM (titrated, usually from 46.2 µM), usual class: inhibitors. actives 15% (n = 420,000). AID 686978, 2013; further: nearly all actives have a fitted effect of over 55% in size
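Luminescent ATP content (CellTiter-Glo) served as the growth readout. Knockout chicken DT40 cells expressing human TDP1 were exposed to compounds without camptothecin for a minimum 48 hr at 37 °C.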
VP16 counter: counter-screen for ROR gamma inhibitors: Gal4-VP16 reporter; Drosophila S2 Gal4-VP16 UAS-luciferase, luminescence, 20 h; Potency, µM (highest dose often 53.6 µM), actives largely listed as inhibitors; actives 3.5% (n = 310,000);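 further: Gal4-VP16 expression switched on by copper sulfate through the metallothionein promoter; nearly all actives have a fitted effect of over 50% in size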
12-LOX inh: inhibitors of human 12S-lipoxygenase ALOX12. P18054. purified 12hLO, xylenol orange hydroperoxide absorbance. Potency, µM (series often up to 108 µM), hits mostly inhibitors. actives 1.1% (n = 580,000). AID 1671190
Target sequence (P18054 whole entry, looked up): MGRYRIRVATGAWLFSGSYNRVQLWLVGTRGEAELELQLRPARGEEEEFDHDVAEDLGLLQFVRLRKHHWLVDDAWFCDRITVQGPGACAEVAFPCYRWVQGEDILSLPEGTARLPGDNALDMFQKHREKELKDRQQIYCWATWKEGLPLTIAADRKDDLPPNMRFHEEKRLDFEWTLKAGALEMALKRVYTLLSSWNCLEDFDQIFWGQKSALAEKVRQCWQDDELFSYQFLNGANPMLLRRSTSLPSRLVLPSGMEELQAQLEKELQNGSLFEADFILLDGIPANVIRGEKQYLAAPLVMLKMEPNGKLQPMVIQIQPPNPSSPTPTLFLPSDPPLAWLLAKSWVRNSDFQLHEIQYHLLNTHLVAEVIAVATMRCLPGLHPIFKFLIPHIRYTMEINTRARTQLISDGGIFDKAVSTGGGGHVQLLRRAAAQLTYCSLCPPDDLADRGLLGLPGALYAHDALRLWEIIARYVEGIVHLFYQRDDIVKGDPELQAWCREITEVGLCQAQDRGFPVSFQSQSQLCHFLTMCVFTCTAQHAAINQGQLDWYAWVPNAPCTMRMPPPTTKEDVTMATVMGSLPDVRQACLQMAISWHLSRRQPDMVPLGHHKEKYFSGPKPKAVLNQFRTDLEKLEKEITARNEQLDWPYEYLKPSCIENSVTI
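Hydroperoxide product was detected by ferrous iron/xylenol orange as the 573 to 405 nm absorbance ratio. Arachidonic acid at 40 uM (final) was turned over for 30 min at room temperature by 150 nM human 12hLO, pH 7.0 Hepes buffer, after 15 min compound preincubation.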
ELG1 repair inh: blocks ELG1-dependent DNA repair in HEK293T cells; HEK293T ELG1-luciferase reporter, luminescence, 16 h; DNA damage induced by 5-fluorouridine; Potency, µM (top dose mostly 46.1 µM), actives largely listed as inhibitors; actives 2.3% (n = 330,000); AID 504467; further: nearly all actives have a fitted effect of over 55% in size
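Cells (2,000 per well) received 5-fluorouridine plus test compound or DMSO and were incubated 16 hr at 37 °C, 5% CO2. Luciferase activity was read by luminescence 30 min after ONE-Glo addition; signal suppression marked inhibition of damage-induced ELG1 function.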
TDP1 cell CPT: growth inhibition of DT40 Tdp1-/-;hTDP1 cells with camptothecin (screen for TDP1 inhibitors) | chicken DT40 Tdp1-/-;hTDP1 cells + 20 nM CPT, ATP luminescence, 48 h | AID 686979 | Potency, µM (series often up to 46.2 µM), hits mostly inhibitors | actives 12% (n = 420,000); further: nearly all actives have a fitted effect of over 55% in size
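Cell growth measured by CellTiter-Glo luminescence after a minimum 48 h, 37 C compound exposure with 20 nM CPT in Tdp1-knockout DT40 cells stably expressing hTDP1, seeded 400/well; qHTS titration format.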
RORg inh: blocks mouse ROR gamma transcriptional activity; P51450; Drosophila S2 Gal4-RORgamma UAS-luciferase reporter, 20 h; Potency, µM (top dose mostly 53.6 µM), usual class: inhibitors; actives 5.4% (n = 310,000); AID 2551; further: nearly all actives have a fitted effect of over 60% in size
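Using a luciferase readout, inhibitors were identified by reduced reporter activity in Drosophila cells coexpressing a copper-inducible Gal4–ROR gamma fusion and UAS-driven Photinus luciferase, incubated 20 hr after 700 uM copper sulfate.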
Hits are given with their value; . = inactive; ? = inconclusive; / = no result shown; [ ] = another dose, or the depositor's remark. The call rests on the fitted dose curve; in most records, active means well fitted curve in the direction sought with a large enough effect; inconclusive means small, poorly fitted or top-dose-only effect, or another doubt; inactive means no such curve, though single readings can be large; an effect the other way counts as inactive or inconclusive.

SMILES | TDP1 cell noCPT | VP16 counter | 12-LOX inh | ELG1 repair inh | TDP1 cell CPT | RORg inh
O=C(COc1ccccc1C(=O)NCC1CCCO1)Nc1ccc(Cl)cc1Cl (centres undefined) | ? | . | . | . | 14.6µM | .
CN(C)c1ccc(C=NNC(=S)Nc2ccc(F)cc2)cc1 | 4.6µM | / | ? | / | 3.7µM | /
Cc1ccc(C)c(-n2c(-c3ccc4c(c3)OCO4)n[nH]c2=S)c1 | . | . | ? | . | . | .
O=C(O)/C(=C\c1ccc(Cl)c([N+](=O)[O-])c1)c1ccc(S(=O)(=O)N2CCCCC2)s1 | . | . | ? | . | . | .
CCC1=Nc2ccccc2N=C(NC(=O)c2ccc(OC)cc2)C1c1ccc(OC)c(OC)c1 (centres undefined) | / | / | . | / | / | /
Cc1ccc2nc(Nc3nc(C)cc(-c4ccccc4)n3)[nH]c(=O)c2c1 | 15µM | . | . | ? | 21µM | .
COc1ccc(NC(=O)N2CCCC(c3noc(COc4ccccc4F)n3)C2)c(C)c1 (centres undefined) | / | / | . | / | / | /
COc1ccc2c(-c3cnc(N4CCOCC4)nc3)c(-c3ccc(S(C)(=O)=O)cc3)sc2c1 | 15µM | / | . | . | 15µM | /
O=c1c2c(n3nnnc3n1-c1ccccc1)-c1ccccc1CC21CCCC1 | ? | . | . | . | 2.31µM | ?
Cc1ccc(Cc2c(-c3ccc(C)cc3)nc3ccc(Br)cn23)cc1 | 23µM | / | 10µM | / | 21µM | /
CC1CCCCC1NC(=O)C1CCC1 (centres undefined) | / | / | . | / | / | /
CC(C)(CNC(=O)C1(c2ccc(F)cc2)CCC1)C(N)=O | / | / | . | / | / | /
O=c1oc2cc(O)ccc2c2oc3cc(O)ccc3c12 | 23.1µM | . | . | ? | ? | .
COc1ccc(NC(=O)NCCC2=CCCCC2)cc1 | . | . | . | ? | . | .
NS(=O)(=O)c1ccc(CCNC(=O)CN2CCN(c3cccc(Cl)c3)CC2)cc1 | 16µM | . | . | . | 18µM | ?
OC1CCCN(Cc2cn(Cc3ccccc3)nc2-c2cc3ccccc3o2)C1 (centres undefined) | 18µM | . | . | ? | ? | .
COc1ccc(C(=O)Nc2ccccc2C(=O)N2CCOCC2)cc1Br | . | . | . | . | . | .
CC(C)(C)c1ccc(C(=O)Nc2ccc(Oc3cccnc3)nc2)cc1 | 13µM | ? | . | 2.1µM | ? | .
CN=c1scc(C)n1/N=C/c1ccc(O)cc1O | ? | 1.3µM | . | ? | ? | 0.63µM
CCCCCn1c(SCC(N)=O)nc2c1c(=O)[nH]c(=O)n2C | / | / | . | / | / | /
CC(C)NC(=O)c1onc(CSc2ccc(F)c(F)c2)c1C(=O)NC(C)C | . | / | . | / | ? | /
COc1cccc(N=CC2=C(O)CC(C)(C)CC2=O)c1 | ? | . | . | . | . | .
CCCCNC(=S)NNC(=O)c1ccco1 | . | ? | . | . | . | 13µM
COC[C@H]1NC(=O)CC[C@H]1C(=O)N1CCCc2ccccc21 | / | / | . | / | / | /
COc1ccc(N2CCN(C(=O)C3CCCN(S(=O)(=O)c4ccc(F)cc4)C3)CC2)cc1 (centres undefined) | 8.2µM | . | . | ? | 10µM | .
SMILES | TDP1 cell noCPT | VP16 counter | 12-LOX inh | ELG1 repair inh | TDP1 cell CPT | RORg inh
COc1ccccc1N(C)S(=O)(=O)c1ccc(C(=O)Nc2ccc(C(N)=O)cc2)cc1 | ? | / | . | ? | ? | /
CCOc1ccc(C=C2SC(=O)N(CCN)C2=O)cc1 | / | . | / | / | / | 0.63µM
O=C(c1cc(-c2ccco2)nn1-c1cccc(Cl)c1)N1CCCCC1 | 16µM | ? | ? | . | 16µM | ?
COc1nc2c(cc1CNC(=O)CN1CCOCC1)C(=O)N(C1CCCC1)C2 | / | / | . | / | / | /
CCN(C(=O)c1ccc2c(c1)N(S(C)(=O)=O)CC2)c1ccccc1C | / | / | . | / | / | /
Cc1nnc(N2CCN(c3ccc(Cl)cc3)CC2)c2c1nnn2Cc1ccc(F)cc1 | 2.6µM | / | . | / | ? | /
COc1ccc2c(c1[N+](=O)[O-])CCC/C2=N/OC(=O)c1cccc2ccccc12 | ? | 14µM | . | . | ? | .
CN(CCCNC(=O)c1ccc(/C=N/O)nc1)CCCN(C)Cc1ccccc1 | 23.1µM | . | . | . | ? | .
CCCNC(=O)c1ccc(OC)c(S(=O)(=O)NCC)c1 | / | / | . | / | / | /
CSc1ccc(CN2CCN(C(=O)c3ccc([N+](=O)[O-])cc3)CC2)cc1 | 20.6µM | . | ? | ? | ? | .
CCOc1ccc(-c2noc(CSc3nnc(-c4ccccc4)n3-c3ccccc3)n2)cc1 | 12µM | / | . | / | 21µM | /
Cc1ccc(S(=O)(=O)N2C[C@@H]3CCCC[C@@H]3[C@@H](C)[C@H]2c2cn(Cc3ccccc3)c3ccccc23)cc1 | 7.3µM | / | . | ? | 6.5µM | /
Cc1ccc(NS(=O)(=O)c2cc([N+](=O)[O-])ccc2NNC(=S)Nc2cc(C)ccc2C)c(C)c1 | 20.6µM | ? | 25.1µM | ? | ? | ?
C/C(=N\NC(=O)c1ccc(NS(=O)(=O)c2cccs2)cc1)c1ccc(Cl)cc1 | 23µM | . | . | . | ? | .
CCc1ccccc1N1C(=O)N(Cc2cc(=O)n3ccccc3n2)c2ccccc2S1(=O)=O | 18µM | / | . | / | 23µM | /
CCOC(=O)C1=C(c2ccccc2)OC(N)=C(C#N)C1c1cccs1 (centres undefined) | . | . | ? | . | . | .
COC(=O)c1nc2cc(C)ccn2c1F | . | . | ? | ? | . | .
CC(C)C(=O)N1CCC2(CC1)OC(=O)N(Cc1ccccc1)C2(C)c1ccccc1 (centres undefined) | / | / | . | / | / | /
Cn1cc(CN2CCNc3cnc(Nc4ccccc4)cc3C2)cn1 | / | / | . | / | / | /
N/C(=N\OC(=O)c1ccc(=O)n(Cc2ccccc2)c1)c1ccccn1 | ? | .[10 µM] | . | . | ? | .
Cc1cnc(NC(=O)CSc2nnc(Cc3ccccc3)o2)s1 | ? | . | . | . | ? | 10µM
O=C(Nc1ccccc1N1CCCCC1)c1ccc(-c2ccc(Cl)cc2)o1 | 4.1µM | . | . | . | 3.3µM | .
COC(=O)C(=O)N1CC[C@@H]2[C@H]1C(=O)N(C(C)C)C(=O)N2Cc1cccc(F)c1 | / | / | . | / | / | /
CCCCN1CC(c2nc3ccccc3n2CCCCOc2ccccc2C)CC1=O (centres undefined) | 5.8µM | / | . | / | 7.31µM | /
Cc1ccc(S(=O)(=O)/N=C2/NC(=O)/C(=C\c3ccccc3)S2)cc1 | ? | / | 40µM | ? | ? | /
CC(=O)Nc1ccc(S(=O)(=O)Oc2ccc(/C=N/NC(=O)c3ccc(Cl)cc3)cc2)cc1 | 16µM | ? | . | ? | 21µM | .
CCCC(=O)Nc1c(S(=O)(=O)c2ccc(F)cc2)c(C)c(C)n1CC(C)C | / | / | . | / | / | /

High-throughput results (PubChem BioAssay)
